Screening data as filed in PubChem.
Compounds with a hit are over-represented: about 2.7% of the library has one in this group of screens.
CHT block – human CHT choline transport inhibition | CHT-expressing cells, membrane potential dye, choline response; hits give low values | B-score at 10 µM | hit rate 0.86% among 310,000 | AID 488975;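 active = B-score over 3 SD under the library average, and starting fluorescence ratio not unusually high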;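 also: choline stimulus applied at its EC90 after an EC20 pre-addition; B-score computed on integrated fluorescence ratio after choline addition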
ANO1 activ – mouse TMEM16A channel activation, primary screen; Q8BHY3; HEK293 TMEM16A/YFP-H148Q/I152L, iodide quench fluorescence; hits give low values; B-score at 10 µM; hit rate 0.3% among 340,000;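 active = fluorescence-ratio B-score plate-corrected deviation score at least 3 library SD below zero, with starting fluorescence score within 5 deviations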;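 also: channel opened by trigger with iodide after compound preincubation; score built on the fluorescence ratio of max minus min over baseline; more negative score means more quench and so TMEM16A activation or potentiation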
IDE act – boosts human insulin-degrading enzyme activity in HEK cells | FAbeta-B cleavage, fluorescence polarization; 0% vehicle, 100% cell-free pure enzyme wells | activation, % at 5.96 µM | hit rate 0.073% among 340,000;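 active = activation above the mean of all tested compounds plus 3 SD, set per screening campaign, cut at about 17% in these data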
Target sequence (P14735 whole entry, looked up): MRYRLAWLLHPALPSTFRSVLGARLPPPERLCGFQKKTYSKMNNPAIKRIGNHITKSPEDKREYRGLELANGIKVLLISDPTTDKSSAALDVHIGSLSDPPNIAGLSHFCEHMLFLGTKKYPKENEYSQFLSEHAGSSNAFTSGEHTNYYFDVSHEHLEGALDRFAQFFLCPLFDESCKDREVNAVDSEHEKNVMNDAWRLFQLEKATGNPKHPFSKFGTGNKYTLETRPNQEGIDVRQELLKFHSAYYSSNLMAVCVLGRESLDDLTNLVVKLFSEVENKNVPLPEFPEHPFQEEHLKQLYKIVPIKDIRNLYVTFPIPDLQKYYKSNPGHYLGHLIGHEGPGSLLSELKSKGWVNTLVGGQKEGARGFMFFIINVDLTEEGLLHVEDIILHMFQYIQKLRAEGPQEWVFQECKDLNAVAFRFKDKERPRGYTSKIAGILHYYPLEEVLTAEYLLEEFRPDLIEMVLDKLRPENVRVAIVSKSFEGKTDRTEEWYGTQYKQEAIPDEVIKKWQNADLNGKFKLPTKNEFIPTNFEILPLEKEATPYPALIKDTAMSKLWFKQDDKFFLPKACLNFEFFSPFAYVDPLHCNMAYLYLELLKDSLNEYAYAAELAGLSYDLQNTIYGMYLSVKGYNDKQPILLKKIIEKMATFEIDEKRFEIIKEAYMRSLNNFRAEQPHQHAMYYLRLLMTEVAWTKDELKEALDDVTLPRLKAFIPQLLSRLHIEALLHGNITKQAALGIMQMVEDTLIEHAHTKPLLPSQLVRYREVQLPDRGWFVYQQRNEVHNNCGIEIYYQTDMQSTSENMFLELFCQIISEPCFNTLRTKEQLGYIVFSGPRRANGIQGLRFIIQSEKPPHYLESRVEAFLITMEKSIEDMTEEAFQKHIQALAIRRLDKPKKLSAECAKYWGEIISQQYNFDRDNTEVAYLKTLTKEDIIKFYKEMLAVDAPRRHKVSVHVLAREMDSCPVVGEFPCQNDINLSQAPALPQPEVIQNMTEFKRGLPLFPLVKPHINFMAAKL
IDE inh – cellular human IDE inhibition | inhibition, % at 5.59 µM | hit rate 0.41% among 320,000 | P14735 | HEK cells, FAbetaB cleavage, fluorescence polarization;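 active = percent inhibition above the average of all tested compounds plus 3 SD, set per screening campaign, cut at about 16% in these data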;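 also: IDE supplied by intact live HEK cells; FP after avidin binding of uncleaved biotin substrate so inhibition keeps polarization high; 0% = DMSO wells and 100% = 60 µM reference IDE inhibitor Ii1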
ANO1 block – mouse TMEM16A channel inhibition, primary screen; HEK293 TMEM16A/YFP iodide influx fluorescence, ionomycin; normalized B-score (activity score, 25-100; higher = stronger inhibition) at 10 µM; AID 588511; hit rate 1.2% among 310,000; Q8BHY3;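 active = ratio plate-corrected score three or more library SD toward inhibition, starting fluorescence score within five deviations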;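 also: score derived from kinetic fluorescence span divided by baseline fluorescence per well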
CHT allo act – allosterically activates the human high affinity choline transporter; CHT-expressing cells, membrane potential dye, choline EC20; hits give high values; LV-AA mutant CHT in HEK293 cells; hit rate 0.49% among 310,000; B-score at 10 µM; AID 488977; Q9GZV3;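 active = initial fluorescence not abnormally high and integrated response B-score, plate-corrected, over 3 SD above library mean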
TMEM16A reconf – re-confirmation of mouse TMEM16A chloride channel inhibitors | shares compounds with ANO1 block | AID 652189 | inhibition, % at 10 µM | hit rate 39% among 2,300 | HEK293 TMEM16A/YFP-H148Q, iodide quench fluorescence; ionomycin added to raise cell calcium;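 active = mean duplicate percent inhibition, scaled so buffer wells are 0 and the reference blocker 100, over three buffer SD above buffer mean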
TMEM16A Ca cntr – calcium mobilization counter-screen hit for TMEM16A inhibitor series. AID 652231. shares compounds with ANO1 block. calcium response (% of ionomycin), % at 10 µM. TMEM16A/YFP HEK293, Fluo4 calcium mobilization. hit rate 2% among 2,300;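 active = duplicate-averaged calcium signal over 20% of the ionomycin maximum, relative to buffer baseline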;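 also: each well's signal is peak minus trough fluorescence divided by its pre-addition baseline; 0% = buffer wells and 100% = ionomycin wells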
YFP-HEK293 quench – acts in parental YFP-HEK293 cells lacking TMEM16A, counter-screen | shares compounds with ANO1 block | iodide YFP quench, ionomycin | YFP ratio F(max-min)/F0 at 10 µM | 2,300 tested, under 10 active;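 active = yellow fluorescent protein signal ratio exceeding the buffer control mean by over 5 SD of those controls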;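 also: ratio is mean of duplicate wells from kinetic YFP trace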
ClC-1 rat inh – blocks the rat ClC-1 voltage-dependent chloride channel; shares compounds with ANO1 block; CHO ClC-1-YFP, iodide influx fluorescence quench; iodide control reads 0, buffer control 100; ratio percent, % at 10 µM; 2,300 tested, under 10 active;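 active = duplicate-mean ratio percent above the mean of iodide-only control wells, which defines zero, plus 5 of their SD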;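 also: higher percent means stronger block of ClC-1 iodide influx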
* = called active by the depositor.

For Cc1cc(C(F)(F)F)c(C#N)c(N2CCOCC2)n1 the results were CHT block inactive, ANO1 activ inactive, IDE act 3.9, IDE inh -3.5, ANO1 block 100*, CHT allo act inactive, TMEM16A reconf inactive, TMEM16A Ca cntr inactive, YFP-HEK293 quench -1.2 and ClC-1 rat inh -12.0.
Cc1ccccc1Cc1c(C)nc2c(C(=O)N3CCN(Cc4ccc5c(c4)OCO5)CC3)cnn2c1C was read as CHT block inactive, ANO1 activ inactive, IDE act -4.1, IDE inh 10.0, ANO1 block inactive and CHT allo act inactive.
Cc1ccccc1NC(=O)CCNS(=O)(=O)c1cccc2nsnc12 was read as CHT block inactive, ANO1 activ inactive, IDE act 1.8, IDE inh 2.4, ANO1 block inactive and CHT allo act inactive.
`O=C(NCc1nnc(SCC(=O)N2CCCC2)o1)c1ccco1` gave CHT block inactive, ANO1 activ inactive, IDE act 1.6, IDE inh 0.0, ANO1 block inactive and CHT allo act inactive.
Screening CCCCN(C(=O)c1cc(S(=O)(=O)N2CCCCC2)ccc1Cl)c1c(N)n(CCC)c(=O)[nH]c1=O returned ANO1 activ inactive and IDE act -3.1.
CCN(CC)S(=O)(=O)c1ccc(NC(=O)CNC2CCCCC2)cc1 was read as CHT block inactive, ANO1 activ inactive, IDE act 4.2, IDE inh 1.7, ANO1 block inactive and CHT allo act inactive.
CC(C)(C)OC(=O)NC1CNNC1=O (centres undefined) was read as ANO1 activ inactive, IDE act 6.8 and IDE inh 0.8.
`Cn1c(CN2CCCCC2)nc2cc(NC(=O)c3ccc(Cl)cc3)ccc21` gave CHT block inactive, ANO1 activ inactive, IDE act -8.1, IDE inh 0.8, ANO1 block 100*, CHT allo act inactive, TMEM16A reconf 23.0%*, TMEM16A Ca cntr inactive, YFP-HEK293 quench -1.15 and ClC-1 rat inh -3.0.
CC(=O)C1CCC2C3CCC4CC(=O)CCC4(C)C3C(C)(O)CC12C (centres undefined) was read as ANO1 activ inactive and IDE act -6.5.
Cc1oc2c(CN3CCCC(C)C3)c(O)ccc2c(=O)c1-c1ccccc1 (centres undefined) was read as CHT block inactive, ANO1 activ inactive, IDE act -0.3, IDE inh -6.5, ANO1 block inactive and CHT allo act inactive.
Screening CC1CCCCC1NC(=O)c1ccc(NC2=NC3CS(=O)(=O)CC3S2)cc1 (centres undefined) returned CHT block inactive, ANO1 activ inactive, IDE act 2.9, IDE inh 4.2, ANO1 block inactive and CHT allo act inactive.
Screening COC(=O)c1c(C)oc2ccc(NS(=O)(=O)c3cccs3)cc12 returned CHT block inactive, ANO1 activ inactive, IDE act -0.8, IDE inh -3.7, ANO1 block 100*, CHT allo act inactive, TMEM16A reconf 31.0%*, TMEM16A Ca cntr inactive, YFP-HEK293 quench -1.03 and ClC-1 rat inh -17.5.
Screening Cc1cccc(-c2nnc(NC(=O)c3ccc(N4C(=O)CCC4=O)cc3)s2)c1 returned CHT block inactive, ANO1 activ inactive, IDE act 1.4, IDE inh 4.2, ANO1 block inactive, CHT allo act inactive, TMEM16A reconf inactive, TMEM16A Ca cntr inactive, YFP-HEK293 quench -0.864 and ClC-1 rat inh -10.0.
For COc1ccccc1CNC(=O)c1cccc(-c2ccc(C)c3ccccc23)n1 the results were CHT block inactive, IDE inh -4.6, ANO1 block inactive and CHT allo act inactive.
CN(Cc1cn(C)nc1-c1ccc(Oc2ccccc2)cc1)Cc1cnc2ccccn12 was read as CHT block inactive, ANO1 activ inactive, IDE act 5.7, IDE inh 10.3, ANO1 block 25*, CHT allo act inactive, TMEM16A reconf 23.5%*, TMEM16A Ca cntr 21.5%*, YFP-HEK293 quench -1.19 and ClC-1 rat inh -13.0.
For Cc1ccc(S(=O)(=O)N2CCC(C(=O)OCC(=O)NCCc3ccccc3)CC2)cc1C the results were CHT block inactive, ANO1 activ inactive, IDE act 2.4, IDE inh 2.3, ANO1 block inactive and CHT allo act inactive.
`COc1ccc2cc(CN(Cc3cccnc3)S(=O)(=O)c3ccccc3)c(=O)[nH]c2c1` gave CHT block inactive, ANO1 activ inactive, IDE act 1.2, IDE inh 9.0, ANO1 block 100*, CHT allo act inactive, TMEM16A reconf inactive, TMEM16A Ca cntr inactive, YFP-HEK293 quench -0.864 and ClC-1 rat inh -5.5.
`O=C(NNC(=O)c1cccs1)Nc1cccc(Cl)c1` gave CHT block inactive, ANO1 activ inactive, IDE act 1.8, IDE inh 8.5, ANO1 block inactive and CHT allo act inactive.
CC(Oc1ccccc1)C(=O)N=C1SC2CS(=O)(=O)CC2N1c1ccc(F)cc1 (centres undefined) was read as CHT block inactive, ANO1 activ inactive, IDE act 9.2, IDE inh -3.8, ANO1 block inactive and CHT allo act inactive.
CCCCc1ccc(NS(=O)(=O)c2cccc(C(=O)N3CCNC(=O)C3)c2)cc1 was read as ANO1 activ inactive and IDE act 4.2.
Cc1cccc(NC(=O)C2C(c3ccccc3)C2(Cl)Cl)c1 (centres undefined) was read as CHT block inactive, ANO1 activ inactive, IDE act 2.2, IDE inh 1.5, ANO1 block 100*, CHT allo act inactive, TMEM16A reconf inactive, TMEM16A Ca cntr inactive, YFP-HEK293 quench -0.909 and ClC-1 rat inh -10.0.
